This passage reports INHIBITION results from ChEMBL document CHEMBL4513216, “Probing the Open Global Health Chemical Diversity Library for Multistage-Active Starting Points for Next-Generation Antimalarials” (ACS Infect Dis, 2020).

Out of some 69,000 compounds screened, about 8,600 (12%) showed an effect of 50% or more. The list comes from a sample in which strong results are over-represented; it also holds similar structures and randomly drawn compounds.

The test system of the test is Plasmodium berghei. In words: Screen against P. berghei liver stage (PbLuc), transformed with Luciferase, at 10uM. It is filed as functional, HepG2. The following applies: tested at 10 uM.
For the molecule `Cc1ccc(CN2CCCn3nnc(COCC4CC4)c3C2)s1`, the INHIBITION is recorded as 23.3%.
Regarding `CS(=O)(=O)c1cn[nH]c1C1CCCN1C(=O)c1cccnc1` (centres undefined), the INHIBITION is 24.4%.
For `CCn1nnc(NCc2cc(Cl)cc(Cl)c2OC)n1` the value was -11.6%; for `Cn1ncc(N2CCC(CNC3CC(C)(C)CC(C)(C)C3)C2)cc1=O` (centres undefined), 72.3%; for `Cc1csc(N2CCN(C(=O)C3(C#N)CCCCC3)CC2)n1`, 24.635%.
The same measure for `c1nc(NCC2(N3CCOCC3)CCSC2)c2sccc2n1` (centres undefined): 91.1%; for `CN(CC(=O)N1CCC(OCc2cccnc2)CC1)c1ccccc1`: 5.91%.
The same measure for `O=C(c1ccc(F)c(F)c1)N1CCC(Cn2cc(CO)nn2)CC1`: 33.4%.
On to `COCCN1CCC2(CC1)CC(NC(=O)CC1CC1)c1ccccc1O2` (centres undefined), for which the INHIBITION was found to be 56.8%.
For `CCOCc1ccccc1NC(=O)NCC(c1cnn(C)c1)N(C)C` (centres undefined) the value was 2.91%.
`CCS(=O)(=O)N1C[C@H]2CN(CC3CC3)C(=O)[C@H]2C1`: the INHIBITION was determined as -12.2%.
For `O=C(c1ccc[nH]1)N1CCOCC12CCCC2` the value was 40.9%; for `O=C(COC[C@@H]1CC[C@H]2[C@H](CCN2Cc2ccco2)O1)N1CCCC1`, -54.9%.
The same measure for `Cc1nc(N(C)C)nc(C)c1NS(=O)(=O)c1ccc(OC(F)(F)F)cc1`: -2.09%; for `Cc1nc(CN2CCCC(Nc3ncnc4c3CCC4)C2)no1` (centres undefined): 85.1%.
For `Cn1cc(C(=O)N(Cc2ccco2)Cc2cccs2)ccc1=O` the value was 34%.
Take `O=C(C1CCC2(CCN(CC3CCOCC3)CC2)O1)N1CCCCO1` (centres undefined): the INHIBITION is reported as 38.3%.
As to `CN1CCCN(C(=O)c2ccnn2-c2ccc3ccccn23)CC1`, the INHIBITION is 53.9%.
The same measure for `CN1CCCC1CCn1ccnc1-c1nc(-c2ccccc2)no1` (centres undefined): 51.8%.
For `Cc1ccc(-c2nc(CNCC3CN(C)CCO3)cs2)o1` (centres undefined) the value was 41.4%; for `CN(C)S(=O)(=O)NC1CC(=O)N(c2ccccc2Cl)C1` (centres undefined), 25.8%; for `CCC1=NC(SCC(=O)c2ccc(OC)cc2)c2cc(CC)sc2N1` (centres undefined), 36.6%.
The same measure for `O=C(c1cccnc1)N1CCC2(CC1)COC(COc1ccccn1)C2` (centres undefined): -2.25%.
Consider `CC(C)NC(=O)N(C)C(c1cccc(F)c1)c1ccccn1` (centres undefined), for which the INHIBITION is given as -132%.
For `COc1c(C)cnc(CNC(=O)CCOCC(C)C)c1C` the value was -74%; for `Cc1cc(CN2CCCC2)cc(Oc2ccc(C(F)(F)F)cn2)c1`, 61.9%.
With `Cc1ccc(C)c(OCCC(=O)N2CCCN(CC(N)=O)CC2)c1`, the INHIBITION amounted to -79.3%.
For `COc1ccc(CN(C)Cc2ccnc(C3CCCO3)n2)cc1` (centres undefined) the value was 21.95%; for `Cc1cnn(CC(C)NCC(=O)NCCOc2ccccc2)c1` (centres undefined), -0.96%.
With `CCN(CC)c1ccc(C(=O)NCc2cccnc2-n2cncn2)cn1`, the INHIBITION is 16.6%.
For `Cn1ccnc1CNC(=O)Nc1ccc(OC2CCC2)c(F)c1` the value was 18%; for `COc1cccc(-n2nnc(C(=O)N3CCN(C)CC3C)c2C)c1` (centres undefined), 68.3%; for `CCCc1nnc2sc(C3CCN(CCOC)CC3)nn12`, 31.2%.
For `Cc1ccc(CN2CCc3onc(C(=O)NCCN(C)C)c3C2)o1` the value was 54.4%; for `Cc1cccc(C(=O)NC(C)CN2CCCC2=O)n1` (centres undefined), 4%.
The same measure for `CC(C)(C)c1cnc(CN2CCC(CN3CCOCC3)CC2)o1`: 66.3%.
With `Cc1noc(C)c1CN1CCO[C@H]2[C@H](Oc3ncccc3F)CC[C@@H]21`, the INHIBITION is reported as 34.4%.
For `COc1ccnc(N2CCN(C(=O)c3ccc(Cl)o3)CC2)n1` the value was -9.76%.
The same measure for `CCCc1ccc(N2CCN(Cc3nc4ccccc4n3C)CC2)cc1`: 25.8%; for `CCNC(=O)N1CCc2ccc(NC(=O)NCCOCC)cc21`: -26.8%; for `COc1ccccc1N1CCC(CNCc2ccc(C#N)cc2)C1` (centres undefined): 40.9%.
Take `Cc1nn(C)c(N(C)C)c1CNCc1ccc(OCCN(C)C)cc1`: the INHIBITION is given as 27.6%.
The same measure for `Cc1ccc(N2CCCC3(CCCC(=O)N3)C2)nn1` (centres undefined): 3.88%.
In the case of `Cc1csc2c(C3CCN(CCCOc4ccccc4)CC3)nc(C)n12`, the INHIBITION is given as 46.7%.
As to `CCN(Cc1ccncc1)c1cc(C2CCNCC2)nc(C)n1`, the INHIBITION stood at 14.6%.
The same measure for `COc1cccc(CN(C)Cc2nc(C(C)C)no2)c1`: 61.9%.
The same measure for `CC(NCc1ccsc1)c1ccc2c(c1)NC(=O)CO2` (centres undefined): 22.15%; for `CC(C)NC(=O)CCN1CCCC1c1cccc2c1OCCO2` (centres undefined): 35.4%; for `Cn1cc(CN2CCCC3(COCCN(Cc4c[nH]nn4)C3)C2)cn1` (centres undefined): -6.23%.
For `CN(Cc1cccnc1)Cc1cn2c(n1)CN(C1CCOCC1)CC2` the value was 4.57%.
On to `CC(C)CS(=O)(=O)CC(=O)NC(C)(C)c1cccc(F)c1`, for which the INHIBITION is on record as 52.2%.
For `COCCCC(=O)NS(=O)(=O)c1ccc2c(c1)OCCCO2` the value was 38.6%; for `CC(=O)N(C)C1CCCc2nc(C)sc21` (centres undefined), 3.03%; for `NC(=O)c1nc(-c2ccc(Cl)cc2Cl)oc1N`, -63.4%.
